Results published in PubChem BioAssay (NCI).
Where “and” joins values, the source holds several entries; their conditions need not be identical. Identical values can stand only once. Compounds without any hit were thinned out: in the full panel of roughly 83,000, 20% have a hit.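 Single-dose data. Exposure time 48 hours. Values below 10 considered active.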 Calls of active or inactive are those of the source.

What was measured:
Experiment in all cases: NCI-60 one-dose screen, 48 h (100 = growth as untreated, 0 = no growth, -100 = all killed)
MOLT-4 leukemia = conditions: 10 µM
SR leukemia = conditions: 10 µM
RPMI-8226 leukemia = conditions: 10 µM
OVCAR-8 ovarian = conditions: 10 µM
OVCAR-5 ovarian = conditions: 10 µM
OVCAR-4 ovarian = conditions: 10 µM
SK-OV-3 ovarian = conditions: 10 µM
IGROV1 ovarian = conditions: 10 µM
OVCAR-3 ovarian = conditions: 10 µM
HS 578T breast = conditions: 10 µM
NCI/ADR-RES ovarian = conditions: 10 µM
T-47D breast = conditions: 10 µM
MDA-MB-435 melanoma = conditions: 10 µM
SW-620 colon = conditions: 10 µM
HCT-116 colon = conditions: 10 µM
HCC-2998 colon = conditions: 10 µM
KM12 colon = conditions: 10 µM
BT-549 breast = conditions: 10 µM
MCF7 breast = conditions: 10 µM unless noted

Measured: growth

COc1ccc(/C=C(\C)[N+](=O)[O-])cc1OC
active: MOLT-4 leukemia -25% | SR leukemia -17.4% | RPMI-8226 leukemia -20.2% | OVCAR-8 ovarian -27.8% | IGROV1 ovarian -18.5% | OVCAR-3 ovarian -76.3% | T-47D breast -21.6% | MDA-MB-435 melanoma -59.1% | SW-620 colon -42.4% | HCT-116 colon -28.9%
inactive: OVCAR-5 ovarian 67.8% | OVCAR-4 ovarian 17.2% | SK-OV-3 ovarian 104% | HS 578T breast 65.7% | NCI/ADR-RES ovarian 90.5% | HCC-2998 colon 94.3% | KM12 colon 54.6%

N#CCc1ccccc1
inactive: MOLT-4 leukemia 97.9% | SR leukemia 104% | RPMI-8226 leukemia 101% | OVCAR-8 ovarian 105% | OVCAR-5 ovarian 101% | OVCAR-4 ovarian 94.6% | SK-OV-3 ovarian 98.4% | IGROV1 ovarian 115% | OVCAR-3 ovarian 111% | HS 578T breast 106% | NCI/ADR-RES ovarian 103% | T-47D breast 103% | BT-549 breast 91.7% | MDA-MB-435 melanoma 110% | SW-620 colon 100% | MCF7 breast 97.7% | HCT-116 colon 102% | HCC-2998 colon 106% | KM12 colon 111%

Cc1ccc(C(=O)C2C(c3ccccc3)N2C2CCCCC2)cc1 (configuration not stated)
inactive: MOLT-4 leukemia 94.9% and 93.3% | SR leukemia 94.4% and 97.4% | RPMI-8226 leukemia 78.5% and 94.1% | OVCAR-8 ovarian 103% and 101% | OVCAR-5 ovarian 97.4% and 95.9% | OVCAR-4 ovarian 98.4% and 87.2% | SK-OV-3 ovarian 102% and 96.2% | IGROV1 ovarian 119% and 92.4% | OVCAR-3 ovarian 114% and 108% | HS 578T breast 102% and 97.1% | NCI/ADR-RES ovarian 103% and 99.7% | BT-549 breast 104% and 105% | MDA-MB-435 melanoma 95% and 88.3% | SW-620 colon 106% and 95.2% | MCF7 breast 97% and 94.2% | HCT-116 colon 92.5% and 75.3% | HCC-2998 colon 114% and 113% | KM12 colon 111% and 100%

ClCc1ccc2ccccc2n1
inactive: MOLT-4 leukemia 81.3% | SR leukemia 88.2% | RPMI-8226 leukemia 98.6% | OVCAR-8 ovarian 101% | OVCAR-5 ovarian 83.4% | OVCAR-4 ovarian 101% | SK-OV-3 ovarian 113% | IGROV1 ovarian 78.2% | OVCAR-3 ovarian 99% | HS 578T breast 97.4% | NCI/ADR-RES ovarian 98.4% | T-47D breast 87% | BT-549 breast 102% | MDA-MB-435 melanoma 93.9% | SW-620 colon 114% | HCT-116 colon 91.1% | HCC-2998 colon 105% | KM12 colon 103%

Cn1c(O)c(N=O)c(=O)n(C)c1=O
inactive: MOLT-4 leukemia 101% and 99.9% | SR leukemia 103% and 80% | RPMI-8226 leukemia 110% and 92% | OVCAR-8 ovarian 99.6% and 111% | OVCAR-5 ovarian 116% and 98.1% | OVCAR-4 ovarian 116% and 111% | SK-OV-3 ovarian 108% and 104% | IGROV1 ovarian 111% and 114% | OVCAR-3 ovarian 101% and 94.8% | HS 578T breast 97.1% and 98.9% | NCI/ADR-RES ovarian 101% and 102% | T-47D breast 101% and 97% | BT-549 breast 109% and 99% | MDA-MB-435 melanoma 113% and 93.3% | SW-620 colon 97% and 98.9% | MCF7 breast 104% and 97.2% | HCT-116 colon 113% and 97.3% | HCC-2998 colon 107% | KM12 colon 102% and 98.6%

[Cl][Sn]([c]1ccccc1)([c]1ccccc1)[c]1ccccc1
active: MOLT-4 leukemia -7.21% | SR leukemia -21% | RPMI-8226 leukemia -28% | OVCAR-8 ovarian -74.5% | OVCAR-5 ovarian -84.1% | OVCAR-4 ovarian -88.9% | SK-OV-3 ovarian -97.3% | IGROV1 ovarian -76.8% | OVCAR-3 ovarian -94.2% | HS 578T breast 0.581% | NCI/ADR-RES ovarian -37.7% | BT-549 breast -83.1% | MDA-MB-435 melanoma -83.9% | SW-620 colon -56.2% | MCF7 breast -81.1% | HCT-116 colon -97.3% | HCC-2998 colon -83.9% | KM12 colon -71.3%

COc1cc([N+](=O)[O-])c2ncccc2c1[N+](=O)[O-]
inactive: MOLT-4 leukemia 26% | SR leukemia 25.7% | RPMI-8226 leukemia 45.8% | OVCAR-8 ovarian 69.8% | OVCAR-5 ovarian 124% | OVCAR-4 ovarian 47.5% | SK-OV-3 ovarian 91.5% | IGROV1 ovarian 23.1% | OVCAR-3 ovarian 58.1% | HS 578T breast 79.4% | NCI/ADR-RES ovarian 81.7% | T-47D breast 50.9% | MDA-MB-435 melanoma 44.8% | MCF7 breast 23.3% | HCT-116 colon 14.4% | HCC-2998 colon 102% | KM12 colon 20.3%
active: SW-620 colon -61.5%
